Among the data in PubChem BioAssay (NCATS) are Potency values, retold here.

Records with an inconclusive call do not appear. Active and inactive are the calls of the source. Calls follow the shape of the dose curve; as a rule, active = well fitted cell-killing curve with a large enough effect; inconclusive = small, poorly fitted or top-dose-only effect, or effect the other way; inactive = no such curve, though single readings can be large or run the other way.

A short description of experiment [1]: Quantitative High-Throughput drug screen in 47 multiple myeloma cell lines against the NCATS MIPE library collection: U266_ATCC cell viability assay (AID 1919864). Also: nearly all actives have a fitted effect of over 35% in size. An outline of the steps: (§1)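 MIPE 4.0 approved/investigational drugs; 500 cells/well; 48 h 37 °C humidified 5% CO2; CTG luminescence readout; DMSO = 100%, media = 0% viability.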
Experiment [2] in a line: Quantitative High-Throughput drug screen in 47 multiple myeloma cell lines against the NCATS MIPE library collection: XG1_PLB cell viability assay (AID 1919866). Also: nearly all actives have a fitted effect of over 35% in size. In a few lines: as §1
Experiment [3] can be described thus: Quantitative High-Throughput drug screen in 47 multiple myeloma cell lines against the NCATS MIPE library collection: OPM2_DSMZ cell viability assay (AID 1919872). Also: nearly all actives have a fitted effect of over 30% in size. In a few lines:
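We plated 500 myeloma cells per well, pinned in MIPE 4.0 compounds, and incubated for 48 hours at 37C. ATP was then quantified with CellTiter-Glo, with DMSO and media-only wells defining 100% and 0%.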

Experiment [4] can be described thus: Quantitative High-Throughput drug screen in 47 multiple myeloma cell lines against the NCATS MIPE library collection: UTMC2_PLB cell viability assay (AID 1919868). Also: nearly all actives have a fitted effect of over 55% in size. An outline of the steps: as §1
Experiment [5] can be described thus: Quantitative High-Throughput drug screen in 47 multiple myeloma cell lines against the NCATS MIPE library collection: PE2_PLB cell viability assay (AID 1919869). Also: nearly all actives have a fitted effect of over 35% in size. An outline of the steps: as §1
Experiment [6] in a line: Quantitative High-Throughput drug screen in 47 multiple myeloma cell lines against the NCATS MIPE library collection: PCM6_Riken cell viability assay (AID 1919870). Also: nearly all actives have a fitted effect of over 30% in size. In a few lines:
as §1

The nature of experiment [7]: Quantitative High-Throughput drug screen in 47 multiple myeloma cell lines against the NCATS MIPE library collection: RPMI8226_ATCC cell viability assay (AID 1919871). Also: nearly all actives have a fitted effect of over 30% in size. An outline of the steps:
as §1

The nature of experiment [8]: Quantitative High-Throughput drug screen in 47 multiple myeloma cell lines against the NCATS MIPE library collection: XG6_PLB cell viability assay (AID 1919865). Also: nearly all actives have a fitted effect of over 40% in size. An outline of the steps: as §1
The nature of experiment [9]: Quantitative High-Throughput drug screen in 47 multiple myeloma cell lines against the NCATS MIPE library collection: VP6_DJ cell viability assay (AID 1919867). Also: nearly all actives have a fitted effect of over 40% in size. In a few lines:
as §1

The nature of experiment [10]: Quantitative High-Throughput drug screen in 47 multiple myeloma cell lines against the NCATS MIPE library collection: KMS11_JCRBsus cell viability assay (AID 1919873). Also: nearly all actives have a fitted effect of over 50% in size. In a few lines:
as §1
Potency is read from the fitted curve at half-maximal effect.

With `CC(C)c1ccc2c(c1)c(SC(C)(C)C)c(CC(C)(C)C(=O)O)n2Cc1ccc(Cl)cc1`, the values for the Potency in experiment [1] and in [2] were 20.9 µM (active) and 23.5 µM (active), respectively. In addition, in experiment [3], the Potency entry is “inactive”.

With `Clc1ccc(C(Cn2ccnc2)OCc2ccc(Sc3ccccc3)cc2)c(Cl)c1` (stereo not given), in experiment [1], the Potency result is “inactive”. The Potency in [2] was 23.5 µM (active); in experiment [4], 33.2 µM (active); in [5] it was 20.9 µM (active); in experiment [6], 18.7 µM (active); in experiment [7], 23.5 µM (active).

`O=C(NOCC1CC1)c1ccc(F)c(F)c1Nc1ccc(I)cc1Cl`: the Potency in experiment [1] is 23.5 µM (active); in experiment [8], 6.62 µM (active); in experiment [2], 11.8 µM (active); in [9], 4.69 µM (active); in experiment [4], 13.2 µM (active); in experiment [5], 6.62 µM (active). In addition, the Potency in experiment [10] is 20.9 µM (active).

As to `Cc1cc(=O)c2c(O)c3c(O)cc(=O)c4c3c3c(cc(O)c1c23)C(C)(C)C=4O`, the Potency in [1] is 26.4 µM (active); in [2], 1.05 µM (active); in [9], 0.469 µM (active); in experiment [4] it was 0.296 µM (active); in [5], 0.296 µM (active); in [6], 1.87 µM (active). Besides, the Potency in [7] is 1.48 µM (active); in experiment [3] it was 13.2 µM (active).

Take `CC(=O)O[C@H]1C(=O)[C@@]2(C)C([C@H](OC(=O)c3ccccc3)[C@]3(O)C[C@H](OC(=O)[C@H](O)[C@@H](NC(=O)c4ccccc4)c4ccccc4)C(C)=C1C3(C)C)[C@]1(OC(C)=O)CO[C@@H]1C[C@@H]2O` (stereo not given in full): the Potency entry in experiment [1], in [2], in experiment [9], in experiment [5], in experiment [6] and in [7] was “inactive” each time. Further, in experiment [10], the Potency entry was “inactive”.

As to `CCN(CC)CCOc1ccc(Nc2ncc3cc(-c4c(Cl)cccc4Cl)c(=O)n(C)c3n2)cc1`, the Potency in [1] is 10.5 µM (active); in [2] it was 0.59 µM (active); in experiment [9] it was 0.0083 µM (active); in [4], 0.132 µM (active); in experiment [5], 0.0418 µM (active); in experiment [6], 0.935 µM (active). In addition, the Potency in [7] is 2.35 µM (active); in [3], 1.18 µM (active); in experiment [10] it was 0.0418 µM (active).

Consider `N=C(N=C(N)N)N1CCOCC1`, for which the Potency in [1] was 18.7 µM (active). The Potency entry in [9], in [4], in [5] and in experiment [10] was “inactive” throughout.

`Cc1cc(=O)oc2cc(O)ccc12`: the Potency entry in experiment [1], in [2], in experiment [5], in experiment [7], in experiment [3] and in experiment [10] was “inactive” throughout.

With `O=Nc1c(-c2c(O)[nH]c3cc(Br)ccc23)[nH]c2ccccc12`, the Potency is 16.6 µM (active) in experiment [1]; 3.32 µM (active) in [8]; 5.9 µM (active) in experiment [2]; 5.26 µM (active) in [9]; 8.33 µM (active) in [4]; 5.26 µM (active) in [5]. The results for the Potency in experiment [6], in experiment [7] and in experiment [10] were 3.32 µM (active), 18.7 µM (active) and 3.72 µM (active), respectively.

`COc1c2occc2cc2ccc(=O)oc12`: the Potency entry in experiment [1], in experiment [8] and in experiment [5] was “inactive” in each case. For the same molecule, the Potency in [2] was 5.9 µM (active).

In the case of `CCCCN(CCCC)CCC(O)c1cc2c(Cl)cc(Cl)cc2c2cc(C(F)(F)F)ccc12` (stereo not given), the Potency entry in experiment [1], in experiment [7], in experiment [3] and in experiment [10] was “inactive” throughout. Also, the results for the Potency in experiment [8] and in experiment [2] were 26.4 µM (active) and 18.7 µM (active), respectively.

On to `NC(=NCc1ccccc1)NC(=O)c1nc(Cl)c(N)nc1N`, for which the Potency in experiment [1] was 1.48 µM (active); in experiment [8], 0.935 µM (active); in experiment [2], 2.64 µM (active); in experiment [9] it was 7.43 µM (active); in [5], 9.35 µM (active); in [6], 4.69 µM (active). Further, the Potency entry in [4], in [7], in experiment [3] and in experiment [10] was “inactive” throughout.

Turning to `Cc1cc2cc3c(C)cc(=O)oc3c(C)c2o1`, the Potency in experiment [1] is 11.8 µM (active); in experiment [8] it was 6.62 µM (active); in experiment [2] it was 18.7 µM (active); in experiment [9], 23.5 µM (active); in experiment [5] it was 20.9 µM (active); in experiment [6], 20.9 µM (active). Besides, in experiment [7], the Potency is 20.9 µM (active). For the same molecule, the Potency result in experiment [3] was “inactive”.

In the case of `CC(=O)NC[C@H]1CN(c2ccc(N3CCOCC3)c(F)c2)C(=O)O1`, the Potency result in experiment [1], in experiment [8], in experiment [2], in experiment [9], in experiment [4] and in [5] was “inactive” in each case. Further, the Potency entry in experiment [6] is “inactive”.

Consider `CCC(C)(Oc1ccc(C2(c3ccc(OC(C)(CC)C(=O)O)cc3)CCCCC2)cc1)C(=O)O` (stereo not given), for which the Potency entry in experiment [1], in experiment [2], in experiment [9], in experiment [5], in experiment [7] and in experiment [3] was “inactive” throughout. For the same molecule, the Potency entry in experiment [10] is “inactive”.

Consider `CN(C)CCc1c[nH]c2ccc(Cn3cncn3)cc12`, for which the Potency entry in [1], in [2], in [4], in experiment [5], in experiment [7] and in [3] was “inactive” each time. The Potency entry in [10] was “inactive”. The Potency in [9] is 2.09 µM (active).

For the molecule `N[C@@H](Cc1cc(I)c(Oc2cc(I)c(O)c(I)c2)c(I)c1)C(=O)O`, the Potency entry in [1], in experiment [2], in experiment [5], in [6], in [7] and in [10] was “inactive” in each case.

As to `CC(C)C[C@H](NC(=O)[C@H](Cc1ccccc1)NC(=O)c1cnccn1)B(O)O`, the Potency is 0.0093 µM (active) in experiment [1]; 0.0074 µM (active) in experiment [8]; 0.0105 µM (active) in [2]; 0.0074 µM (active) in experiment [9]; 0.148 µM (active) in [4]; 0.0187 µM (active) in experiment [7]. Besides, the Potency in experiment [3] was 0.0264 µM (active); in experiment [10], 0.0083 µM (active).

With `O=C(CCc1ccc(O)cc1)c1c(O)cc(O)cc1O`, in [1], the Potency result is “inactive”. Also, the Potency in experiment [8] was 0.118 µM (active); in experiment [2] it was 0.132 µM (active); in experiment [4], 0.332 µM (active); in experiment [5], 5.26 µM (active); in experiment [7], 4.69 µM (active).

In the case of `Nc1ccc(S(N)(=O)=O)cc1`, the Potency entry in [1], in [8], in experiment [2], in experiment [4], in experiment [5] and in experiment [7] was “inactive” in each case. The Potency result in [3] and in [10] was “inactive” throughout.

Consider `CNC[C@@H](O)[C@@H](O)[C@H](O)[C@H](O)CO`, for which the Potency result in experiment [1], in [8], in experiment [2], in [7] and in [3] was “inactive” each time.

Take `Nc1ccn([C@@H]2O[C@H](CO)[C@@H](O)C2O)c(=O)n1` (stereo not given in full): the Potency result in [1], in experiment [2], in experiment [9], in experiment [5], in experiment [6] and in experiment [7] was “inactive” each time. Also, the Potency in experiment [10] was 14.8 µM (active).
